Laboratory results from ChEMBL document CHEMBL1961873, “Compounds: GSK PKIS; Assays: Nanosyn kinase panel” (2012).
“And” between values parts separate entries of the source, which are not always exact repeats. Identical values can stand only once.

Molecular target: T1, Interleukin-1 receptor-associated kinase 4 (Homo sapiens) (UniProt Q9NWZ3)
T1 sequence (whole entry): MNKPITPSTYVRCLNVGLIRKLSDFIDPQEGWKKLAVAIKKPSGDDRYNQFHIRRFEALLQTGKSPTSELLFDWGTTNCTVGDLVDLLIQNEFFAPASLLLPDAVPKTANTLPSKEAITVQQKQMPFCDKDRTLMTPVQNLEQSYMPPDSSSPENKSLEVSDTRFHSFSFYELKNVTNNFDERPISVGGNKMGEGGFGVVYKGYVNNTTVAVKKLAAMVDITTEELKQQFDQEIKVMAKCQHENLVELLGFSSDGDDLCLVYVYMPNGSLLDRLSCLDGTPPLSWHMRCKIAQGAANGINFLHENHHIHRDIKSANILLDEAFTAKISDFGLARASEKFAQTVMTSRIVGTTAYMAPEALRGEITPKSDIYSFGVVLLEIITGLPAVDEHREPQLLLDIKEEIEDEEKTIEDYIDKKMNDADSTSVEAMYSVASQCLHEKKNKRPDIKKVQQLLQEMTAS
Conditions: at 1 µM
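Note: mean inhibition values, from the GSK PKIS dataset.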

| Structure (SMILES) | inhibition |
| --- | --- |
| CN1CCN(Cc2ccc(-c3cc4ncnc(Nc5ccc(OCc6cccc(F)c6)c(Cl)c5)c4s3)o2)CC1 | 0.56% and 2.95% |
| COC(=O)Nc1nc2cc(Oc3ccc(NC(=O)Nc4ccccc4)cc3)ccc2[nH]1 | 0.86% |
| NS(=O)(=O)c1ccc(N/N=C2\C(=O)Nc3ccc(C(=O)NCc4ccncc4)cc32)cc1 | 1.57% |
| CNC(=O)c1ncccc1Nc1nc(Nc2cc3c(cc2OC)CCCN3C(=O)CN(C)C)nc2[nH]ccc12 | 2.65% |
| CS(=O)(=O)CCNCc1ccc(-c2ccc3ncnc(Nc4ccc(OCc5ccccc5)cc4)c3c2)o1 | 1.78% |
| Cc1nnc(-c2cccc(-c3ccc(C(=O)NCC4CC4)cc3)c2)o1 | 2.66% |
| O=C1Nc2ccccc2/C1=C1\CCc2cc(O)ccc21 | 5.31% |
| Cc1cc(O)cc(C)c1/C=C/c1cncc(C(=O)OC(C)(C)C)c1 | 1.36% |
| O=C(O[C@H]1CN[C@H](C#Cc2cc3ncnc(Nc4ccc5c(cnn5Cc5ccccc5)c4)c3s2)C1)N1CCOCC1 | -0.48% |
| Nc1nccc(-c2c(-c3ccc(F)cc3)ncn2C2CCNCC2)n1 | -1.58% and -0.23% |
| CN1CCC(n2cnc(-c3ccc(F)cc3)c2-c2ccnc(NCCO)n2)CC1 | 1.47% |
| CC1(C)CC(n2cnc(-c3ccc(F)cc3)c2-c2ccnc(N)n2)CC(C)(C)N1 | 0.49% |
| CN1CCC(C(=O)Nc2n[nH]c3nc(-c4ccc(O)cc4)c(Br)cc23)CC1 | 2.24% and 1.33% |
| CN(c1ccc(NC(=O)NCCN2CCOCC2)cc1)c1ccnc(Nc2ccc(CS(C)(=O)=O)cc2)n1 | 1.07% |
| COc1cccc(-n2ncc3c(N/N=C/c4ccc(C(=O)NCCN(C)C)cc4)ncnc32)c1 | 1.87% |
| CS(=O)(=O)Nc1ccc(-c2cc(-c3ccccc3)cc(C(N)=O)c2N)cc1 | 1.37% |

| Structure (SMILES) | inhibition |
| --- | --- |
| N#Cc1ccc2c(-c3ccnc(NC4CC4)n3)c(-c3ccc(F)cc3)nn2c1 | -0.5% |
| COc1ccccc1-c1cc(/C=C2\C(=O)Nc3ncc(Br)cc32)cc(Br)c1O | 1.85% |
| COc1cc2c(cc1Nc1nc(Nc3cccc(F)c3C(N)=O)c3cc[nH]c3n1)N(C(=O)CN1CCN(C(C)C)CC1)CC2 | -0.43% |
| CC(C)c1ccc(-c2cc(-c3c[nH]nc3-c3ccccn3)ccn2)cc1 | 0.36% |
| NS(=O)(=O)c1cccc(N/C=C2\C(=O)Nc3ccccc32)c1 | 2.37% |
| Nc1ncnc2occ(-c3ccc(NC(=O)Nc4cc(C(F)(F)F)ccc4F)cc3)c12 | 1.77% and -0.37% |
| COc1ccc2ncn(-c3cc(O[C@H](C)c4ccccc4C(F)(F)F)c(C(N)=O)s3)c2c1 | 0.87% |
| CCOc1ccc2c(-c3ccnc(Nc4cc(OC)cc(C(F)(F)F)c4)n3)cnn2n1 | 0.63% |
| COc1cc(N2CCN(C(C)C)CC2)ccc1Nc1nc(Nc2cccc3ncccc23)c2cc[nH]c2n1 | -0.29% |
| CS(=O)(=O)Nc1ccc(-c2ccc3c(NC(=O)C4CC4)n[nH]c3c2)cc1 | 1.75% |
| CNC(=O)c1cncc(/C=C/c2ccccc2C)c1 | 2% |
| Cc1cc(O)cc(C)c1/C=C/c1cncc(C(N)=O)c1 | 0.71% |
| Fc1cccc(COc2ccc(Nc3ncncc3C#Cc3ccccc3)cc2Cl)c1 | 2.43% |
| FC(F)(F)CNc1nccc(-c2cnn3ncccc23)n1 | 1.21% |
| CC1=C(C(=O)Nc2ccc3[nH]nc(C)c3c2)C(c2ccc(C(F)(F)F)cc2)CC(=O)N1 (stereo unspecified) | 1.5% |
